Measured values from PubChem BioAssay.
Calls of active or inactive are those of the source.

Columns and labels:
[1] = anti-His antibody binders, primary screen, artefact control for SMM control protein annotation, biochemical, small-molecule microarray, 635 nm fluorescence (AID 1128); details: anti-His Alexa647 antibody binding, higher = more signal;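 note: score merges feature fluorescence with signal-to-noise for each printed compound spot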
[2] = system: Human papillomavirus type 1a E7 protein (residues 1-88); test: HPV1a E7 small-molecule binders, primary screen, biochemical, small-molecule microarray, residues 1-88, 635 nm (AID 1129); details: small-molecule microarray binding, fluorescence 635 nm; higher = more signal
[3] = target: Focal adhesion kinase 1 (Homo sapiens) (UniProt Q05397); test: small-molecule microarray binders of FAK, primary screen, biochemical, 635/667 nm fluorescence, BSA, DTT (AID 1130); details: PTK2 binding, 635 nm fluorescence, higher = more signal;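 note: composite of spot emission at 667 nm and signal to noise over triplicate slides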
Sequence of Focal adhesion kinase 1 (Homo sapiens) (Q05397 whole entry, looked up): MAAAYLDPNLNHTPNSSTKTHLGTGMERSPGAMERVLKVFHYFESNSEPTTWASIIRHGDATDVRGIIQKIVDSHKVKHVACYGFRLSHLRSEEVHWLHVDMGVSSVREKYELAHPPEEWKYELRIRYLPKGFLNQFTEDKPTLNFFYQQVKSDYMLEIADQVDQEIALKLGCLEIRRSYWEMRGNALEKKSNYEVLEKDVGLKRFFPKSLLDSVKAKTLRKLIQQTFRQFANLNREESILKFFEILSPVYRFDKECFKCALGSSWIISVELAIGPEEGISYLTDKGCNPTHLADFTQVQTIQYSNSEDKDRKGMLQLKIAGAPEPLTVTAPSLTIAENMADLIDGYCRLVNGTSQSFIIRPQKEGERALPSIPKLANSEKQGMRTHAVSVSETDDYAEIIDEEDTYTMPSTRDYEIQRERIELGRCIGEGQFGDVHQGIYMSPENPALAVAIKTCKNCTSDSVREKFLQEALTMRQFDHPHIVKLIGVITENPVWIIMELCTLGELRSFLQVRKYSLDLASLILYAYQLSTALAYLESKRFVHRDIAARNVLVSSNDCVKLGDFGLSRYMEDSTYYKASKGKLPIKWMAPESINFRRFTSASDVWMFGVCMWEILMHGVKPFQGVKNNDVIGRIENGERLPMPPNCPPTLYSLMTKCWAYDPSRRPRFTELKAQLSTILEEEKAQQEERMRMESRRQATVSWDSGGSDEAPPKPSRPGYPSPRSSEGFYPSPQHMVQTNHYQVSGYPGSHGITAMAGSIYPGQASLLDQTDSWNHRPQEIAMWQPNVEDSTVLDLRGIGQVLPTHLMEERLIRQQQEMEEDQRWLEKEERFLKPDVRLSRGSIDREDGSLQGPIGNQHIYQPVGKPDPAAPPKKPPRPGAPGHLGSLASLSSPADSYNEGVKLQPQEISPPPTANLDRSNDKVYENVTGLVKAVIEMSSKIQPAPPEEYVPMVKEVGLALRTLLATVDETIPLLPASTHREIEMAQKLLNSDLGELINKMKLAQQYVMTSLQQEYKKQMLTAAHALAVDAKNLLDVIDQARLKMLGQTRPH

[4] = system: Fibrinogen (Alexa647-labelled); test: fibrinogen binders on compound microarrays, profiling panel, artefact control for SMM control-protein annotation, biochemical, small-molecule microarray, 635/667 nm fluorescence (AID 1131); details: fibrinogen-A647 binding fluorescence, higher = more signal;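 note: z-score merges 667 nm fluorescence with per-spot signal-to-noise over triplicate slides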
[5] = target: Follistatin (Homo sapiens) (UniProt P19883); test: follistatin binders on small-molecule microarrays, primary screen, biochemical, small-molecule microarray, 635/667 nm fluorescence (AID 1132); details: FST binding, 635 nm fluorescence, higher = more signal
Sequence of Follistatin (Homo sapiens) (P19883 whole entry, looked up): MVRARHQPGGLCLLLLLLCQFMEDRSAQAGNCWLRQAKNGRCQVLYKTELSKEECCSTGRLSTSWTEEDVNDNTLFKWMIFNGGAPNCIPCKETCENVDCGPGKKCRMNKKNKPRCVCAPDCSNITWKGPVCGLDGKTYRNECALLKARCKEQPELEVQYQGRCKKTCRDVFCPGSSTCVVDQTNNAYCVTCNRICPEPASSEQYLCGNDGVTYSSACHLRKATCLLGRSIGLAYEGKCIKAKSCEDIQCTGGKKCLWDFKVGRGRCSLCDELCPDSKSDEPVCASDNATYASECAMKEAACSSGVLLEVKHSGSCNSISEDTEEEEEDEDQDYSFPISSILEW

[6] = target: Fibroblast growth factor 2 (Homo sapiens) (UniProt P09038); test: FGF2 binders on small-molecule microarrays, primary screen, biochemical, small-molecule microarray, 635/667 nm fluorescence (AID 1133); details: small-molecule microarray binding, FGF2, fluorescence 635/667; higher = more signal
Sequence of Fibroblast growth factor 2 (Homo sapiens) (P09038 whole entry, looked up): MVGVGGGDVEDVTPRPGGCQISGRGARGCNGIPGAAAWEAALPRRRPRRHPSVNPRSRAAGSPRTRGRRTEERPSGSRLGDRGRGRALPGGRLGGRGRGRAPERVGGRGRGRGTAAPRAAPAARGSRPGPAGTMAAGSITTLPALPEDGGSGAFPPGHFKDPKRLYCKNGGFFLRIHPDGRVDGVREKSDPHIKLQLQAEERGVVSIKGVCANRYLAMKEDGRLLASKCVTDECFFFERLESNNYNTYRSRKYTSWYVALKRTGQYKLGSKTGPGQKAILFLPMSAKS

[7] = mitochondrial membrane potential change in A549 cells, profiling panel, cell-based, JC-1 fluorescence, basal, 24 h, 100 nL (AID 1138); details: higher = more signal;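 note: A549 lung adenocarcinoma cells under basal conditions with no added stimulus; test concentration not given here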
Lefty1 = Lefty1 binders on small-molecule microarrays, primary screen, biochemical, small-molecule microarray, 635/667 nm fluorescence (AID 1139); details: small-molecule microarray binding, fluorescence 635/667; higher = more signal
[8] = system: wheat germ agglutinin (Triticum aestivum), Alexa647-labelled; test: wheat germ agglutinin binders on compound microarrays, profiling panel, artefact control for SMM control-protein annotation, biochemical, small-molecule microarray, 635/667 nm fluorescence (AID 1140); details: WGA-A647 binding, 635 nm fluorescence, higher = more signal;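 note: score merges 667 nm feature emission with signal to noise over triplicate slides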
[9] = target: Luciferin 4-monooxygenase (Photinus pyralis) (UniProt P08659); test: firefly luciferase enzyme inhibitors, primary screen, biochemical, luminescence, purified enzyme, 2006 set (AID 1141); details: SteadyGlo luminescence, 30 min, higher = more signal, called active from +8 up or from −8 down;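 note: cell-free assay with purified firefly luciferase at 100 ng per well in PBS; test concentration not given here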
Sequence of Luciferin 4-monooxygenase (Photinus pyralis) (P08659 whole entry, looked up): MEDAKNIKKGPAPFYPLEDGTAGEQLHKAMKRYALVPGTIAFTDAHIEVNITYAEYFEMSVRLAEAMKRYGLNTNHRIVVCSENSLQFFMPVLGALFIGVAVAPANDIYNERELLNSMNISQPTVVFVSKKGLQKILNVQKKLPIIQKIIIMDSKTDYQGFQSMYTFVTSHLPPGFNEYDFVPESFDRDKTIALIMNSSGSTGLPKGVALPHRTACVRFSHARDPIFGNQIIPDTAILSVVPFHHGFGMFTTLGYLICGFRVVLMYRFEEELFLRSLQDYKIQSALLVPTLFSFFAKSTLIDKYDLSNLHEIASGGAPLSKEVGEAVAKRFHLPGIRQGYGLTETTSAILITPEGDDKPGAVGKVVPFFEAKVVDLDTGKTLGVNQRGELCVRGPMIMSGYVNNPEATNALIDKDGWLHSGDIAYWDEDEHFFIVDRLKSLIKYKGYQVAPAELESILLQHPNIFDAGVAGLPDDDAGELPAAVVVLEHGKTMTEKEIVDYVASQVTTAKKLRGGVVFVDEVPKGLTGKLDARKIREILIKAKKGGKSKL

SMILES | composite z-score [1] | composite z-score [2] | composite z-score [3] | composite z-score [4] | composite z-score [5] | composite z-score [6] | z-score [7] | composite z-score (Lefty1) | composite z-score [8] | z-score [9]
CN1C(=O)C2C=CC(C(O)Cc3ccccc3)N(Nc3ccccc3)C2C1=O (stereo not given) | 1.61 | 0.257 | 0.385 | 0.944 | 0.27 | -0.408 | -0.375 | -0.0697 | 1.12 | -0.492 (inactive)
CCCCCN1CC=CC23O[C@@H]4/C=C\CCCOC(=O)C4[C@H]2C(=O)N(CCCO)[C@@H]3C1=O (stereo not given in full) | 2.06 | 1.3 | 1.23 | -0.965 | -0.162 | -0.281 | -0.564 | 0.157 | 0.197 | -2.41 (inactive)
C=CCC(OC(C)=O)[C@@H]1[C@@H](N(Cc2cccc3ccccc23)C(=O)c2ccc(-c3ccccc3)cc2)c2cc(OCCCO)ccc2N1C(=O)Cc1ccc(OC)cc1 (stereo not given in full) | 0.364 | -0.128 | 0.179 | 0.603 | 0.652 | -0.0199 | 1.06 | 0.246 | 0.281 | 0.912 (inactive)
COCCOC(=O)N1C(=O)[C@@]2(c3cc(C#CCNC(N)=O)ccc31)[C@H](C(=O)NC[C@H](O)c1ccccc1)[C@H]1C(=O)O[C@H](c3ccccc3)[C@H](c3ccccc3)N1[C@@H]2c1ccccc1OCCO | 1.06 | 0.769 | 0.564 | 0.762 | 1.07 | 0.73 | -1.08 | 0.946 | 0.592 | -0.533 (inactive)
O=C1O[C@H](c2ccccc2)[C@H](c2ccccc2)N2[C@H]1[C@@H](C(=O)Nc1nc3ccccc3s1)[C@]1(C(=O)Nc3ccc(C#CCCO)cc31)[C@H]2c1ccc(OCCO)cc1 | 1.18 | 1.18 | 0.232 | 0.9 | 1.43 | 1.15 | -2.36 | 1.16 | 1.04 | -2.97 (inactive)
COc1ccc(C(=O)Nc2cccc(CN3C(=O)[C@]4(O[C@H](CCO)[C@@H]([Si](C)(C)c5ccc(OC)cc5)[C@@H]4C)c4ccccc43)c2)cc1 | 0.869 | 1.17 | 0.354 | 0.579 | 1.24 | 0.699 | -1.52 | 1.35 | 0.32 | 0.681 (inactive)
NCCCCCNC(=O)[C@@H]1C[C@@H]2C(=O)NCC(=O)N2[C@@H]1c1ccc(O)cc1 | 2.18 | 1.19 | 0.0992 | 0.948 | 1.51 | 1.79 | 1.41 | 1.76 | 0.891 | -1.11 (inactive)
CC1CC/C=C\[C@H]2OC34C=CCN(C(C)(C)C)C(=O)[C@H]3N(CCCCCCO)C(=O)[C@@H]4C2C(=O)O1 (stereo not given in full) | 1.65 | -0.572 | -0.61 | -0.988 | -0.49 | -0.635 | 0.699 | -0.349 | -0.872 | -0.939 (inactive)
CCc1oc(CC[C@@H](CO)NC(=O)NCCn2cc(C3(O)CCCCC3)nn2)c(C(=O)OC)c1C(=O)OC | 2.48 | 0.687 | -0.353 | 0.685 | 1.28 | 1.13 | -0.0225 | 1.63 | 0.074 | 0.654 (inactive)
COCCCN1C(=O)[C@@]2(c3ccc([N+](=O)[O-])cc3)CC(=O)N(C3CCCCC3)[C@@H]2c2ccc(CO)cc21 | 0.245 | -0.62 | -0.101 | -0.538 | 1.14 | 0.594 | -0.39 | 0.655 | -0.0848 | -0.302 (inactive)
CC[C@@H]1C=C(C(=O)O)[C@H](c2ccco2)N1S(=O)(=O)c1ccc(C)cc1 | 0.2 | -0.522 | 1.32 | -1.13 | 1 | -0.152 | -1.09 | -0.165 | 0.839 | 1.09 (inactive)
